# PubChem BioAssay
# Activity calls are given as the source filed them.
# Columns and labels:
# [1] = molecular target: Albumin (Bos taurus) (UniProt P02769); test: compounds binding labelled BSA control protein – biochemical, small-molecule microarray, Alexa647 label, 635/667 nm fluorescence, artefact control for SMM control protein annotation, profiling panel (AID 1118); conditions: BSA-A647 binding, fluorescence 635 nm, higher = more signal;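 also: score merges 667 nm emission intensity and signal-to-noise per printed compound spot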
# [2] = probe aXIP binding to arrayed compounds – biochemical, NeuroSMM set, 635/667 nm fluorescence, primary screen (AID 1119); conditions: small-molecule microarray, higher = more signal, called active from +8 up or from −8 down;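 also: probe is the protein aXip251-270 applied at 1 µg/mL to compound-printed slides; binding of probe to printed compounds measured as 667 nm fluorescence plus signal to noise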
# [3] = probe aNOTCH3 binding on compound microarray – biochemical, small-molecule microarray, 635/667 nm fluorescence, primary screen (AID 1120); conditions: higher = more signal;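 also: probe is a biotin-tagged antibody raised against NOTCH3 rather than NOTCH3 protein; score merges spot fluorescence near 667 nm with spot signal to noise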
# [4] = probe aNOTCH2 binding on compound microarray – biochemical, small-molecule microarray, 635/667 nm fluorescence, primary screen (AID 1121); conditions: higher = more signal;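 also: score merges feature fluorescence read at 667 nm with its signal to noise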
# [5] = molecular target: Carbonic anhydrase 2 (Homo sapiens) (UniProt P00918); test: compounds binding carbonic anhydrase 2 – biochemical, small-molecule microarray, Alexa647-labelled CAII, profiling panel (AID 1122); conditions: CAII-A647 binding fluorescence, higher = more signal
# [6] = COS7 lysate on small-molecule microarray, probe aHis, 635 nm (AID 1123); conditions: COS7 cell lysate, fluorescence, higher = more signal;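 also: z-score combines 667nm fluorescence intensity with signal-to-noise per printed compound spot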
# [7] = probe aLAP1 signal on lysate-treated microarray – cell lysate, small-molecule microarray, COS7 lysate, primary screen (AID 1124); conditions: probe aLAP1, fluorescence, higher = more signal;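 also: lysate comes from COS7 cells expressing LAP1 and is applied at 0.3 µg/mL; score merges spot fluorescence near 667 nm with signal-to-noise over triplicate slides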
# [8] = tested on: Sam68 (KHDRBS1); test: compounds binding KHDRBS1 protein – biochemical, small-molecule microarray, 635 nm fluorescence, primary screen (AID 1125); conditions: higher = more signal;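 also: score merges 667 nm channel intensity with signal to noise over triplicate slides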
# [9] = tested on: Chordin-like protein 2 (CHRDL2); test: compounds binding chordin-like 2 – biochemical, small-molecule microarray, 635 nm fluorescence, primary screen (AID 1126); conditions: fluorescence 635 nm, higher = more signal;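 also: printed compound slides probed with Chrdl2 protein at 4 µg/mL for 1 h at 4 C; score merges 667 nm emission intensity with signal to noise over three replicate slides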
# [10] = molecular target: Concanavalin-A (Canavalia ensiformis) (UniProt P02866); test: compounds binding concanavalin A lectin – biochemical, small-molecule microarray, Alexa647 label, 635 nm, artefact control for SMM control protein annotation, primary screen (AID 1127); conditions: ConA-A647 binding fluorescence, higher = more signal;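 also: z combines 667 nm emission intensity with signal-to-noise across three replicate slides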
# Chain of Concanavalin-A (Canavalia ensiformis) (P02866 whole entry, looked up): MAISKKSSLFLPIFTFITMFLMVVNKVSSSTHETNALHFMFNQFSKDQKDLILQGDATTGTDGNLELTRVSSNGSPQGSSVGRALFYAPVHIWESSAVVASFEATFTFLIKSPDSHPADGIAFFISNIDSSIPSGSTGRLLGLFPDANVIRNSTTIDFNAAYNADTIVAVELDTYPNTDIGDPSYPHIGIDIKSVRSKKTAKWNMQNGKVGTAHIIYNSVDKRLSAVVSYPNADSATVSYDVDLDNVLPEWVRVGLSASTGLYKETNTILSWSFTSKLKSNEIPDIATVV
# Chain of Albumin (Bos taurus) (P02769 whole entry, looked up): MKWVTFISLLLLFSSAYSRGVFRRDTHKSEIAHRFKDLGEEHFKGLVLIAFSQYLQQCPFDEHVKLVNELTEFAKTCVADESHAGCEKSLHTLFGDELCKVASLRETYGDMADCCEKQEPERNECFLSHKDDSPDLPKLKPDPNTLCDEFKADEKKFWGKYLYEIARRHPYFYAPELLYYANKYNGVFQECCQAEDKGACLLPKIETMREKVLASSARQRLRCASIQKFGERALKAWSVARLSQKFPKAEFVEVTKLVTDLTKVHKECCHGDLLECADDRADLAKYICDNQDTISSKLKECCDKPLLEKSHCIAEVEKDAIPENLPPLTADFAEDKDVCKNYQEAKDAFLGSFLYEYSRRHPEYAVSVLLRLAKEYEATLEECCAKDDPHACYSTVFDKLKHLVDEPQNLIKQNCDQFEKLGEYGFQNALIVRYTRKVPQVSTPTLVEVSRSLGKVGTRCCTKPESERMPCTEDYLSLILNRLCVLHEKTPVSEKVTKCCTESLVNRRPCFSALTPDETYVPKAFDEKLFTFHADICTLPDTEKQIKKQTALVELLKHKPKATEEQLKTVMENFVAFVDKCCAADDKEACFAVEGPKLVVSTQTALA
SMILES,composite z-score [1],composite Z-score [2],composite z-score [3],composite z-score [4],composite z-score [5],composite z-score [6],composite z-score [7],composite z-score [8],composite z-score [9],composite z-score [10]
COC(=O)[C@@]1(Cc2ccccc2)[C@H]2c3cc(C(=O)N4CCCC4)n(Cc4ccc(S(C)(=O)=O)cc4)c3C[C@H]2CN1C(=O)c1ccccc1,1.12,0.971 (inactive),0.511,-0.173,0.902,1.92,0.559,1.29,-0.832,0.978
CC(C)=CCCC(C)=CC(O)C1C=CC2C(=O)N(C)C(=O)C2N1Nc1ccccc1 (stereo not given),0.919,-0.305 (inactive),0.286,-0.011,0.435,2.66,0.309,1.3,1.28,1.18
COC(=O)[C@@]1(Cc2ccccc2)N=C(c2ccc(OCCCO)cc2)O[C@H]1c1ccccc1,0.103,0.216 (inactive),-0.17,-0.0179,0.624,2.76,1.07,-0.0634,0.0607,0.889
CCOC(=O)C[C@H]1[C@H](OC(=O)c2ccc(C(=O)c3ccccc3)cc2)[C@@H](NC(=O)c2ccccc2)c2cc(OCCCO)ccc2N1C(=O)Cc1ccc(OC)cc1,0.346,0.713 (inactive),0.0242,-0.0624,0.0172,0.445,-0.171,0.226,0.0542,0.163
COCCCNC(=O)[C@]1(CCC(=O)OC(C)(C)C)N=C(c2ccc(OCCCO)cc2)O[C@@H]1c1ccccc1CN=[N+]=[N-],0.839,0.0707 (inactive),0.395,-0.0411,0.78,2.03,1.8,1.3,0.0091,1.12
CN(C)CCCCCCNC(=O)[C@@H]1C[C@@H]2C(=O)N[C@@H](Cc3ccccc3)C(=O)N2[C@@H]1c1ccc(O)cc1,-0.0568,0.675 (inactive),0.299,-0.0276,0.425,1.58,-0.453,1.31,1.41,1.21
COCCCNC(=O)[C@@H]1c2ccccc2C(=O)N(Cc2ccccc2Cl)[C@H]1c1ccc(CO)cc1,-0.432,-0.129 (inactive),-0.147,0.151,0.656,1.72,-0.503,0.95,0.683,0.772
O[C@@H](Cc1ccccc1)[C@H]1C2C=CCCC=C2CN1Cc1cccc(Cl)c1 (stereo not given in full),0.478,0.0338 (inactive),0.361,0.0018,0.385,0.822,0.536,1.31,0.595,0.609
CCCC=C(CCC)[C@@H](NC(=O)c1cccs1)c1ccc(C(F)(F)F)cc1,0.868,0.23 (inactive),0.224,-0.0027,0.173,0.0705,0.156,1.23,-0.595,0.79
C[N+](C)(C)CCCCCCNC(=O)[C@@H]1C[C@@H]2C(=O)N[C@@H](Cc3ccccc3)C(=O)N2[C@@H]1c1cccc(OCCO)c1,0.358,0.6 (inactive),0.0628,-0.132,0.668,1.59,0.591,1.05,1.27,0.622
O=C(c1ccccc1)N1C(=O)[C@]2(COC(c3ccc(OCCCO)cc3)=N2)Cc2ccccc21,0.368,3.03 (inactive),0.201,-0.0249,0.566,3.17,0.771,1.29,0.674,1.16
COCCOC(=O)N1C(=O)[C@@]2(c3cc(C#CCCO)ccc31)[C@H](C(=O)N1CCCCCCC1)[C@H]1C(=O)O[C@H](c3ccccc3)[C@H](c3ccccc3)N1[C@@H]2c1ccc(OCCO)cc1,0.796,1.91 (inactive),1.33,0.833,0.549,2.75,0.906,1.3,1.26,1.16
CC(C)C(O)C1C=CC2C(=O)NC(=O)C2N1Nc1ccc(Cl)cc1Cl (stereo not given),0.523,0.449 (inactive),-0.0414,-0.0659,0.751,1.78,1.33,0.531,-0.827,-0.478
CC(=O)NCCCC[C@@H]1NC(=O)[C@H]2C[C@@H](C(=O)NCCCCCCNC(=O)CS)[C@@H](c3ccc(O)cc3)N2C1=O,-1.4,0.239 (inactive),-0.216,-0.185,0.727,2.68,0.0073,0.0719,-0.205,-0.366
O=C1c2ccccc2[C@](Cc2ccccc2I)(C(=O)NCC(F)(F)F)[C@H](c2ccc(CO)cc2)N1Cc1ccccc1Cl,0.83,-0.228 (inactive),0.0445,-0.0811,0.596,2.04,1.42,1.29,-0.466,1.09
CC#CC(=O)Oc1ccccc1C=CC(=O)OCC,-0.138,-0.263 (inactive),0.0035,-0.118,0.358,-0.0224,-0.021,0.82,-0.0448,0.502
